The list is not random: actives were taken first. Their share in the collection is about 27%.
CYP2C19 inh: human CYP2C19 inhibition. CYP2C19 Supersomes, luciferin-H EGE luminescence, 30 min. inhibition, % at 5 µM. P33261. AID 778. 21% of 96,000 active;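 active = CYP2C19 inhibition above a set limit at 5 µM in the primary screen, cut at about 50% in these data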;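 note: plate controls were negative control wells for no effect and 2.5 mM tranylcypromine positive control for full effect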
CYP2C9 inhib: human CYP2C9 inhibition. CYP2C9 Supersomes, luciferin-H conversion, luminescence. inhibition, % at 5 µM. 20% of 96,000 active;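 active = blocking of liver enzyme CYP2C9 beyond about 50% at 5 µM, limit read from the data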
CYP2C9 act: increases human cytochrome P450 2C9 activity; recombinant CYP2C9, luciferin-H conversion, luminescence; stronger effect = higher value; factor 1 = untreated enzyme, 0 = blocked; activation factor at 5 µM; 1.4% of 96,000 active;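 active = activation factor of 2 or more for CYP2C9 at a 5 µM dose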;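 note: 0 = sulfaphenazole-blocked wells and 1 = vehicle-only wells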
sEH activator: increases human soluble epoxide hydrolase activity | P34913 | purified human sEH enzymatic activity, activator screen | activation, % at 2 µM | 0.04% of 91,000 active; in the data active = activation above about 37%
Target sequence (P34913 whole entry, looked up): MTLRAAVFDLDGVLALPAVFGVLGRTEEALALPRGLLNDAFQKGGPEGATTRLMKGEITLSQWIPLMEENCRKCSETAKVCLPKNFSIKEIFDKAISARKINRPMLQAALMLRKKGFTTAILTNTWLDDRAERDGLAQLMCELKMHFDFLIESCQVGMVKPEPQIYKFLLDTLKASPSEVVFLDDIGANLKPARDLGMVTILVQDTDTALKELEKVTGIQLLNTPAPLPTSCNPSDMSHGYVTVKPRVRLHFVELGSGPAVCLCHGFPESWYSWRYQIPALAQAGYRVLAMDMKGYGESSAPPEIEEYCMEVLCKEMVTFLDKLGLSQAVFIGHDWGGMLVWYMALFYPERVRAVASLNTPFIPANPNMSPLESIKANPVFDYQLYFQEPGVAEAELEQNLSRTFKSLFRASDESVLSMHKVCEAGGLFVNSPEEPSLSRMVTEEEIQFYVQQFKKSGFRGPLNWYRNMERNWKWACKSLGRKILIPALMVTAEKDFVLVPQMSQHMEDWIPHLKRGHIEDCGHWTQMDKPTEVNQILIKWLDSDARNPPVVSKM
CYP2C19 activ: cytochrome P450 2C19 (human) activation | recombinant CYP2C19, luciferin-H EGE luminescence; stronger effect = higher value; 0 = fully inhibited enzyme, 1 = untreated enzyme | 96,000 tested, under 10 active | activation factor at 5 µM | P33261;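 active = activation factor of at least 2 at 5 µM in the primary screen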;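 note: 0 = wells with 2.5 mM tranylcypromine and 1 = vehicle-only wells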
sEH inhibitor: blocks human soluble epoxide hydrolase activity; P34913; recombinant human sEH enzymatic activity assay; inhibition, % at 2 µM; 0.34% of 91,000 active; AID 707; in the data active = inhibition above about 80%
Active calls of the source: *.

O=C(CSc1nnc(-c2ccc(Cl)s2)o1)N1CCOCC1 was read as CYP2C19 inh -4, CYP2C9 inhib -10, CYP2C9 act 1.1, sEH activator 11, CYP2C19 activ 1 and sEH inhibitor -10.
`CCOC(=O)Cn1c(-c2ccccn2)nc2ccccc21` gave CYP2C19 inh 51*, CYP2C9 inhib 1, CYP2C9 act 1 and CYP2C19 activ 0.5.
CC1Cc2nc(SCC(=O)Nc3ccc4c(c3)OCO4)n(Cc3ccccc3)c(=O)c2S1 (centres undefined) was read as CYP2C19 inh 84*, CYP2C9 inhib 75*, CYP2C9 act 0.3, sEH activator 4, CYP2C19 activ 0.2 and sEH inhibitor 0.
`Cc1cc(S(=O)(=O)N2CCC(NC(=O)C34CC5CC(CC(C5)C3)C4)CC2)ccc1-n1cnnn1` gave CYP2C19 inh 17, CYP2C9 inhib 4, CYP2C9 act 1, sEH activator -69, CYP2C19 activ 0.8 and sEH inhibitor 69.
For c1ccc(-c2nn3c(C4CCCCC4)nnc3s2)cc1 the results were CYP2C19 inh 21, CYP2C9 inhib 38, CYP2C9 act 0.6, sEH activator 5, CYP2C19 activ 0.8 and sEH inhibitor -5.
Screening N#Cc1cccc(NC(=O)COc2ccc(-n3ccnc3)cc2)c1 returned CYP2C19 inh 100*, CYP2C9 inhib 99*, CYP2C9 act 0, sEH activator -6, CYP2C19 activ 0 and sEH inhibitor 8.
Cc1cc(C)n(Cc2ccc(NC(=O)c3ccc(COc4ccccc4Br)cc3)cc2)n1 was read as CYP2C19 inh 31, CYP2C9 inhib 77*, CYP2C9 act 0.2, sEH activator -39, CYP2C19 activ 0.7 and sEH inhibitor 39.
`CCOc1cc(CNc2ccc3c(c2)OCCO3)cc(Br)c1OCC(N)=O` gave CYP2C19 inh 53*, CYP2C9 inhib 86*, CYP2C9 act 0.1, sEH activator 4, CYP2C19 activ 0.5 and sEH inhibitor 0.
Screening COc1ccccc1-n1cnnc1SCC(=O)N1CCN(S(=O)(=O)c2ccccc2)CC1 returned CYP2C19 inh 60*, CYP2C9 inhib 3, CYP2C9 act 1, sEH activator -1, CYP2C19 activ 0.4 and sEH inhibitor 3.
For CCn1nc(CC(=O)Nc2ccc(-n3cnnn3)c(C)c2)c2ccccc2c1=O the results were CYP2C19 inh 25, CYP2C9 inhib 26, CYP2C9 act 0.7, sEH activator -92, CYP2C19 activ 0.7 and sEH inhibitor 93*.
For COc1ccc(C(=O)N2CCN(S(=O)(=O)c3ccccc3)CC2)c(OC)c1 the results were CYP2C19 inh 39, CYP2C9 inhib 32, CYP2C9 act 0.7, sEH activator 6, CYP2C19 activ 0.6 and sEH inhibitor 0.
`COc1ccccc1NC(=O)Cc1cccs1` gave CYP2C19 inh 37, CYP2C9 inhib -42, CYP2C9 act 1.4, sEH activator 5, CYP2C19 activ 0.6 and sEH inhibitor -5.
`O=C(NCC1CCCO1)c1ccc(NC(=O)C2C3C=CC(C3)C2C(=O)O)cc1` (centres undefined) gave CYP2C19 inh 1, CYP2C9 inhib 8, CYP2C9 act 0.9, sEH activator 11, CYP2C19 activ 1 and sEH inhibitor -9.
`CN(C)C(CNS(=O)(=O)c1ccc(F)cc1)c1cccnc1` (centres undefined) gave CYP2C19 inh 24, CYP2C9 inhib 3, CYP2C9 act 1, sEH activator -2, CYP2C19 activ 0.8 and sEH inhibitor 4.
`c1cncc(CSc2nnc(-c3cccnc3)n2Cc2ccco2)c1` gave CYP2C19 inh 10, CYP2C9 inhib 29, CYP2C9 act 0.7, sEH activator 12, CYP2C19 activ 0.9 and sEH inhibitor -15.
Screening CC(C)NC(=O)c1ccc2c(c1)N(CC(=O)N1CCOCC1)C(=O)C(C)(C)O2 returned CYP2C19 inh 8, CYP2C9 inhib 15, CYP2C9 act 0.8 and CYP2C19 activ 0.9.
For CC(C)Cn1c(-c2nn(C)cc2Cl)n[nH]c1=S the results were CYP2C19 inh 57*, CYP2C9 inhib 0, CYP2C9 act 1, sEH activator 2, CYP2C19 activ 0.4 and sEH inhibitor 1.
COc1ccc(CCNC(=O)CN(c2ccc(C)cc2)S(=O)(=O)c2c(C)noc2C)cc1OC was read as CYP2C19 inh 92*, CYP2C9 inhib 40, CYP2C9 act 0.6, sEH activator 4, CYP2C19 activ 0.1 and sEH inhibitor -1.
CCCNC(=O)c1cc(OC)c(OC)cc1[N+](=O)[O-] was read as CYP2C19 inh -14, CYP2C9 inhib -23, CYP2C9 act 1.2, sEH activator 8, CYP2C19 activ 1.1 and sEH inhibitor -8.
Screening CCOc1ccccc1NC(=O)CSc1ncnc2c1oc1ccccc12 returned CYP2C19 inh 4, CYP2C9 inhib 85*, CYP2C9 act 0.1, sEH activator 8, CYP2C19 activ 1 and sEH inhibitor -5.
For O=C(CN(c1ccc(F)cc1)S(=O)(=O)c1ccc2c(c1)OCCO2)Nc1ccc2c(c1)OCO2 the results were CYP2C19 inh 11, CYP2C9 inhib 26, CYP2C9 act 0.7, sEH activator 7, CYP2C19 activ 0.9 and sEH inhibitor -8.
For CC(=O)C1=C(C)NC(SCC(=O)c2ccc(Cl)cc2)=C(C#N)C1c1ccco1 (centres undefined) the results were CYP2C19 inh 100*, CYP2C9 inhib 97*, CYP2C9 act 0, sEH activator 0, CYP2C19 activ 0 and sEH inhibitor 4.
Screening CCC1CCCCN1C(=O)CSc1nnc(-c2ccc(Cl)s2)o1 (centres undefined) returned CYP2C19 inh 95*, CYP2C9 inhib 46, CYP2C9 act 0.5, sEH activator -9, CYP2C19 activ 0.1 and sEH inhibitor 10.
Screening COc1ccc(C2=NOC(C(=O)Nc3cc(Br)ccc3O)C2)cc1OC (centres undefined) returned CYP2C19 inh 12, CYP2C9 inhib -1, CYP2C9 act 1, sEH activator -14, CYP2C19 activ 0.9 and sEH inhibitor 13.
Screening CCCc1nnc(NC(=O)CCC(=O)O)s1 returned CYP2C19 inh -8, CYP2C9 inhib -9, CYP2C9 act 1.1, sEH activator 2, CYP2C19 activ 1.1 and sEH inhibitor -1.
CC1CCN(C(=S)NC(=O)C2CCCCC2)CC1 was read as CYP2C19 inh 22, CYP2C9 inhib 4, CYP2C9 act 1, sEH activator 6, CYP2C19 activ 0.8 and sEH inhibitor -7.
Screening Cn1c(N2CCN(C(=O)C34CC5CC(CC(C5)C3)C4)CC2)nc2ccccc21 returned CYP2C19 inh -1, CYP2C9 inhib 7, CYP2C9 act 0.9 and CYP2C19 activ 1.
Screening O=C1NC(=S)SC1=C1CCCC1 returned CYP2C19 inh 29, CYP2C9 inhib 74*, CYP2C9 act 0.3, sEH activator 8, CYP2C19 activ 0.7 and sEH inhibitor -6.
